CHRM1 agonist = agonists of human M1 muscarinic receptor | P11229 | CHO-K1 hM1, Fluo-8 calcium fluorescence, agonist mode; 0% DMSO, 100% acetylcholine EC100 | activation, % at 3 µM | 0.33% of 360,000 active;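 active = activation above the run's mean compound activation plus 3 SD, cut at about 16% in these data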;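 also: peak over basal fluorescence ratio within a 140 s kinetic read after compound addition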
Target sequence (P11229 whole entry, looked up): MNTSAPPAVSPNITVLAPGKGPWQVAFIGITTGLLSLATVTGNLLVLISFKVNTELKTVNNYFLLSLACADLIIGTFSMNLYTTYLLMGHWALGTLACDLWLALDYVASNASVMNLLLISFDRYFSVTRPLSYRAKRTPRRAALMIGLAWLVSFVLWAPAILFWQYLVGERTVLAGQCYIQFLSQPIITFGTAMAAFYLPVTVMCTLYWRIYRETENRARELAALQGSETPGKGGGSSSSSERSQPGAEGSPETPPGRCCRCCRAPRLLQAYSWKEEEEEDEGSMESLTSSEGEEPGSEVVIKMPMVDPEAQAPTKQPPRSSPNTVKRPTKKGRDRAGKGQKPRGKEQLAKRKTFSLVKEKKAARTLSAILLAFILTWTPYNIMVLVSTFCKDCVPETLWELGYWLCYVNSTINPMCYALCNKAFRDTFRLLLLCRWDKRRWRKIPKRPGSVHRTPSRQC
M1 antag = blocks human M1 muscarinic receptor; P11229; CHO-K1 hM1, Fluo-8 calcium fluorescence, ACh EC80 antagonist; inhibition, % at 3 µM; 1.3% of 360,000 active; AID 588852;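 active = percent inhibition above its own plate's cutoff, namely the mean of that plate's compound wells plus 3 SD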;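 also: peak over basal fluorescence ratio during 140 s after agonist addition; 0% = ACh EC80 plus DMSO and 100% = DMSO alone without agonist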
M1 PAM = human CHRM1 positive allosteric modulation. P11229. CHO-K1 hM1, Fluo-8 calcium fluorescence, ACh EC20; 0% = ACh EC20, 100% = maximal ACh. activation, % at 3 µM. 0.088% of 360,000 active; in the data active = activation above about 19%, passing the limit was not always enough
SKN-1 inh = blocks SKN-1 activity in C. elegans; AID 624304; 0.49% of 360,000 active; C. elegans VP596 Pgst-4::GFP/RFP ratio, acrylamide-induced, 24 h; inhibition, % at 21.8 µM;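 active = interference check ratio from 0.5 to 1.5 plus GFP to RFP signal ratio inhibition reaching or exceeding a fixed threshold, cut at about 30% in these data, passing the limit was not always enough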
ATG4B inhibitor = inhibitors of human ATG4B cysteine protease; Q9Y4P1; inhibition, % at 8.33 µM; ATG4B cleavage of LC3-PLA2, NBD-HPC fluorescence, 1 h; 0.51% of 340,000 active; AID 504462; in the data active = inhibition above about 40%
Myeloid diff 2 = compounds promoting myeloid differentiation; calls only at 10 µM; ER-HoxA9 myeloid progenitors, lysozyme-GFP differentiation, flow cytometry; 1% of 360,000 active; AID 624256;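 active = normalized GFP-positive differentiation at or above the plate's own cutoff, the solvent-only control mean plus 3 SD; inconclusive = no clear call, values can overlap the other calls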;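 also: cells exposed to compound for four days before flow analysis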
* hit, by the source's call; i = inactive; ? = inconclusive; · = not tested or not shown; + = active, no number; ! = not confirmed by another sample. A selection: hits, their analogues and other compounds. The true share with any hit is near 3.5%.

SMILES	CHRM1 agonist	M1 antag	M1 PAM	SKN-1 inh	ATG4B inhibitor	Myeloid diff 2
c1ccc(CN2CCN(C(c3ccccc3)c3nnnn3Cc3ccccc3)CC2)cc1 (stereo not given)	-8	-19	-3	-2	4	i
CCn1c(=Nc2ccc(N3CCOCC3)cc2)ccc2ccccc21	-10	10	-13	-6	1	i
O=C(c1[nH]c(C(F)(F)F)nc1-c1ccccc1)N1CCN(c2c(Cl)cncc2Cl)CC1	17*	-2	-8	-1	·	i
CSc1ccc(Cl)c(C(=O)OCC(=O)N2CCN(c3ccccc3)CC2)c1	-3	-4	8	0	-15	i
CC(C)Cc1ccc(CN2C(C)C(=O)N(Cc3cn(Cc4ccco4)nn3)CCS2(=O)=O)cc1 (stereo not given)	-1	-4	7	6	·	i
CCOC(=O)C1CCCN(CCC(=O)Nc2cccc(C)c2)C1 (stereo not given)	43*	13	-19	-1	-12	i
CC1CCCCC1NCC#CCOc1ccc(Cl)cc1 (stereo not given)	-6	63*	-23	2	16	i
O=C(c1ccc([N+](=O)[O-])o1)N(Cc1nnc(-c2ccccc2Cl)o1)C1CC1	-9	27*	-10	4	-22	i
COc1ccc(C2CC(=O)C(C3NCCc4ccccc43)=C(O)C2n2cncn2)cc1 (stereo not given)	0	-5	8	-3	2	i
Cc1cccc(C)c1NC(=O)C1(C)CN(S(C)(=O)=O)CC(=O)N1CCOc1ccccc1 (stereo not given)	·	·	·	3	·	i
Cc1ccc(C2CC(C(F)(F)F)n3nc(C(=O)NCc4c(C)nn(C)c4C)c(Cl)c3N2)cc1 (stereo not given)	-8	5	5	46*	-5	i
CCN(CC)CCN1C(=O)C(=O)/C(=C(/O)c2cnn(-c3ccccc3)c2C)C1c1ccc(C)o1 (stereo not given)	-5	-8	4	46*	-1	i
CN(C)S(=O)(=O)c1ccc2c(c1)/C(=C/c1cc3c([nH]1)CCCC3)C(=O)N2	9	-5	-2	32	0	+
Cc1cc(C)nc(NC2=NCC(=O)N2c2ccc(F)c(Cl)c2)n1	-4	3	1	8	6	i
CC1(C)OC(=O)C2=C(C[C@@H](C3CCCC3)O[C@H]2c2ccc(Cl)cc2)O1	·	·	·	-8	·	i
CC(NC(=O)CCNC(=O)c1ccco1)c1ccc(F)cc1 (stereo not given)	-3	6	0	2	-5	i
COc1cc(Cl)c([C@@H]2C[C@H]3CN(c4ccccc4)C(=O)[C@]34CCCN24)cc1OC	-11	-6	6	12	8	i
Clc1ccc2nc(N3CCCCC3)sc2c1	-10	-6	-5	57*	10	i
CCOC(=O)C1CCCN(C(c2ccccn2)c2c(C)[nH]c3ccccc23)C1 (stereo not given)	28*	-3	-1	-1	-2	i
CC(C)N(CCNC(=O)COc1ccc2oc3c(c2c1)CCCC3)C(C)C	-6	14	-14	-12	3	i
CC(C)Cc1ccc(C(C)C(N)=Nc2ccc(O)cc2)cc1 (stereo not given)	-7	12	-9	11	-2	i
COc1cc(OC)cc(C(=O)NCC(=O)NC(C)c2ccccc2)c1 (stereo not given)	1	75*	6	-4	-3	i
Cc1c(Br)c(C(N)=O)nn1C	-2	-12	5	1	0	i
CC1(C)CC(=O)C(c2ccccc2)(c2ccccc2)C(=O)C1	-5	6	-7	-2	-12	i
COc1cc2c(cc1OC)C(C1C(=O)CCCC1=O)N(C(=O)CCl)CC2 (stereo not given)	12	-7	2	4	-8	i
SMILES	CHRM1 agonist	M1 antag	M1 PAM	SKN-1 inh	ATG4B inhibitor	Myeloid diff 2
Cc1ccsc1C1CC(=O)Nc2ccccc2S1 (stereo not given)	-4	-12	5	4	1	+
Cc1ccc(OC(=O)N2CCOCC2)cc1	-3	-17	10	-19	-9	i
COc1ccccc1CNc1nc(NCc2ccc3occc3c2)c2sccc2n1	0	19	-10	12	·	i
NC(=O)C1CCN(c2nc(-c3ccc(F)cc3)cs2)CC1	-2	1	2	11	5	+
CC(C)(C)OC(=O)N1C(=O)[C@](OC(=O)c2ccccc2)(c2ccccc2)c2cccc(F)c21	·	·	·	15	·	i
C=CCn1c(NCCc2ccccc2)nc2c1c(=O)n(C)c(=O)n2C	0	20	-6	-12	-10	i
COC(=O)c1ccc(COc2ncnc3ccccc23)o1	-2	-7	1	-2	0	i
CCOC(=O)c1c(NC(=O)CSc2nc3ccccc3s2)sc(C)c1C	-2	3	1	-11	1	+
Cn1c(=O)c2ncn(CC(=O)Nc3ccc4c5c(cccc35)CC4)c2n(C)c1=O	-3	-13	10	42*	-2	+
O=C1CCCN1c1ccc(S(=O)(=O)Nc2cccnc2)cc1	-15	3	-21	-5	-1	i
CCC(=O)NC1=C(Nc2ccc(N)cc2)C(=O)c2ccccc2C1=O	-3	-14	13	-1	6	+
C=C1C[C@]23C[C@@]1(O)CC[C@H]2[C@@]12C=C[C@H](O)[C@@](C)(C(=O)O1)[C@H]2[C@@H]3C(=O)O	0	-8	-4	16	4	+!
COC(=O)C1=C(C)N=c2s/c(=C/c3cccs3)c(=O)n2C1c1ccc(F)cc1 (stereo not given)	-2	2	1	35*	-9	i
COC(=O)C1CCN(Cc2ccc(OCCCN3CCN(c4ccc([N+](=O)[O-])cc4)CC3)cc2)CC1	-5	48*	-25	9	-16	i
Cc1ccnn1CCC(=O)N1CCCC(Nc2ccc(C(C)C)cc2)C1 (stereo not given)	0	-8	2	-9	·	i
CCCCc1ccc(-c2csc(/C(C#N)=C/c3ccco3)n2)cc1	-4	0	1	33	-3	+
Fc1ccc(COc2cccc(CNCc3ccncc3)c2)cc1	-5	21	-3	3	9	+
CCC(C)C(NC(=O)c1ccccc1NC(=O)c1ccco1)C(=O)NNC(=O)c1ccncc1 (stereo not given)	-2	-17	15	0	0	i
CC1(C)Cc2c(c(N3CCOCC3)nc3sc(-c4ccc(C(=O)O)o4)c(N)c23)CO1	0	-5	-8	-11	-5	+
CC(=O)N1CC2(NC(=O)c3ccccc3N2)c2ccccc21 (stereo not given)	-3	0	0	-2	6	i
CCN(c1ccccc1)S(=O)(=O)c1ccc(C(=O)NC2CCN(Cc3ccccc3)CC2)cc1	7	66*	-30	5	2	i
c1ccc(OCCOCCN2CCN(C(c3ccccc3)c3ccccc3)CC2)cc1	-8	100*	-23	7	0	i
